Screening results (PubChem BioAssay)
KKLEB cytotox: cytotoxicity in KKLEB CF airway cells, primary screen, cytotoxicity control for CF NF-kB inhibitor project, cell-based, uHTS, fluorescence assay plates; KKLEB CF airway cells viability, ATPlite luminescence, overnight; stronger effect = lower value; cells stimulated with P. aeruginosa culture filtrate; activity change (cytotoxicity), % at 5 µM; hit rate 0.36% among 360,000; AID 602141, 2011;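 active = corrected activity change at or below -50% at 5 µM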
CF NFkB block: inhibitors of PAF-induced NF-kB signaling, primary screen, cell-based, GFP fluorescence, uHTS. AID 588850, 2011. KKLEB NF-kB-GFP reporter, GFP fluorescence overnight. hit rate 0.86% among 360,000. inhibition, % at 5 µM;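 active = at least 50% inhibition at 5 µM, scaled per plate between neutral and stimulator controls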;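 also: PAF is a Pseudomonas aeruginosa culture filtrate used as stimulus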
Peg3 prom inh: Peg3 promoter-driven luciferase inhibitors, primary screen, cell-based, HeLa, luciferase luminescence; hit rate 1.7% among 360,000; AID 588405, 2011; inhibition, % at 20 µM; HeLa PEG-Prom luciferase reporter, overnight;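 active = inhibition of at least 50% at 20 µM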
Shn3 inh set2: reduction of Shn3 3'UTR firefly luciferase signal, primary screen, Schnurri-3 inhibitor project, cell-based, Clone20 osteoblasts, set 2; Clone20 osteoblast Shn3 3'UTR firefly luciferase, 24 h; inhibition, % at 12.5 µM; hit rate 0.52% among 360,000; AID 588674, 2011;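 active = mean inhibition of at least 75% with every replicate also reaching 75%; inconclusive = mean inhibition at least 75% but some replicate below; inactive = mean inhibition below 75%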
HIF-2a block: HIF-2a reporter inhibitors, primary screen, luminescence, 786-0 RCC cells; 786-0 RCC cells HIF-2a reporter, luciferase luminescence, overnight; inhibition, % at 18.8 µM; hit rate 0.72% among 360,000; AID 624352, 2012;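 active = inhibition of the luminescence signal of 40% or more relative to plate controls, in a single-dose primary screen at 18.75 µM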
TRPM1 prom inh: inhibitors of MITF-dependent TRPM1 promoter reporter, primary screen, cell-based, SK-MEL-5, single point, luciferase; SK-MEL-5 TRPM1 promoter luciferase, 24 h; inhibition, % at 12.5 µM; hit rate 0.83% among 330,000; AID 488899, 2010;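 active = mean inhibition across replicates of 60% or more, whatever share of single replicates reaches that level; inconclusive = some that reach 60%, reason not given; inactive = mean inhibition across replicates below 60%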
Large screens that a line does not name were inactive. Sampled rows, rich in hits. Any-hit rate of the full collection: about 2.8%.

Cc1cc(C)c(CN2CCN(C(=O)Cn3cnc(C(=O)Nc4ccc(C)c(C)c4)n3)CC2)c(C)c1	KKLEB cytotox -69.4, Peg3 prom inh 86.3
COc1cccc(/C=C2\SC(=S)N(CCCC(=O)NC3=NCCS3)C2=O)c1	HIF-2a block 87
CC(C)CC(N)c1csc(Nc2ccc(C(F)(F)F)cn2)n1 (stereo not given)	Peg3 prom inh 102 (no result: TRPM1 prom inh)
Cc1cc2nc3ccc(=[N+](C)C)cc-3sc2cc1N	CF NFkB block 52.2, TRPM1 prom inh 95.5
CCc1ccc(/C=C2/Sc3ccccc3N(CC(=O)NCCCN3CCOCC3)C2=O)cc1	none
Cc1cc(C)nc(N(C#N)CN2C(=O)c3ccccc3C2=O)n1	none
Cc1nc(N2CCN(C(=O)c3ccco3)CC2)c2c3c(sc2n1)CC(C)CC3 (stereo not given)	Shn3 inh set2 92
O=C(CNc1cccc2ccccc12)N/N=C/C(Br)=C/c1ccccc1	Shn3 inh set2 91
CC(C)(C)Sc1ccc([N+](=O)[O-])cc1C(=O)Nc1ccncc1	none
O=C(N[C@@H]1C/C=C\C[C@H](CC(=O)N(CCO)Cc2ccccc2)C(=O)NC[C@@H](c2ccccc2)OC1=O)OCC1c2ccccc2-c2ccccc21	Shn3 inh set2 90
CC(C)(C)OC(=O)NCCc1nnc(S(=O)(=O)Cc2ccc(Cl)cc2Cl)o1	CF NFkB block 60
O=C(CN1C(=O)/C(=C/c2ccc(C(F)(F)F)cc2)Sc2ccccc21)NCCCN1CCOCC1	none
CN1CCN(CCCNC(=O)c2ccc(/C=C3\Sc4ccccc4N(Cc4ccccc4F)C3=O)cc2)CC1	Peg3 prom inh 74.3
CCCNC(=O)c1ccc2c(c1)nc(C)n2-c1cccc(Cl)c1	none
Cc1cc(Nc2cccc(Cl)c2)nc(NCc2ccccc2)n1	Shn3 inh set2 87
O=C(Nc1ccc(NC(=O)c2cc3ccccc3o2)cc1)c1ccc2c(c1)OCCO2	Peg3 prom inh 78
N#CC1=C(N)C(C#N)(C#N)C(c2cccnc2)C2CC(c3ccccc3)CC=C12 (stereo not given)	CF NFkB block 69.1
C=CCn1c2ccccc2c2nnc(SCCCn3c(=O)[nH]c4ccccc43)nc21	Peg3 prom inh 65
Cc1cc(C)nc(NC(=S)NC(=O)c2ccccc2F)n1	none (no result: TRPM1 prom inh)
O=C(CCl)N1c2ccccc2OCC1c1ccccc1 (stereo not given)	none
O=C(N/N=C/c1ccc(F)cc1)c1c(O)c2ccccc2[nH]c1=O	TRPM1 prom inh 63
Nc1nnc(SCC(=O)Nc2ccc(N3CCOCC3)cc2)s1	Shn3 inh set2 91
C[C@H]1O[C@H](C2CCCC2)CC2=C1C(=O)OC(C)(C)O2	none (no result: KKLEB cytotox, CF NFkB block, Peg3 prom inh, Shn3 inh set2, TRPM1 prom inh)
CN1C(=O)/C(=C/c2cc(C(C)(C)C)c(O)c(C(C)(C)C)c2)NC1=S	none
Cc1ccc(NC(=O)c2ncn(CCCN3CCN(Cc4cccc5ccccc45)CC3)n2)cc1C	Peg3 prom inh 96.7
CC1CCN(CCCNC(=O)c2cc3c(Cl)nc4ccccc4c3s2)CC1	Peg3 prom inh 53
CC(C)(C)OC(=O)N1CCC(CC2CC(c3cccc(Br)c3)=NO2)(C(=O)NCC2CCCCC2)CC1 (stereo not given)	none (no result: KKLEB cytotox, CF NFkB block, Peg3 prom inh, HIF-2a block)
COc1ccc(C(=O)O/N=C2\C(=O)N(C)c3ccccc32)cc1	none
O=c1cccc2n1Cc1cc3ccccc3nc1-2	none
COc1ccc(C)cc1Nc1n[n+](C)c(-c2c3ccccc3cc3ccccc23)s1	none
Cc1ccc2c(c1)c1c(n2CC(O)CNC(CO)(CO)CO)CCCC1 (stereo not given)	none
COc1cc(OC)c(NC(=O)c2ccccc2F)cc1Cl	none
Cc1c(P(=S)(c2ccccc2)c2ccccc2)[n+]2ccccc2n1C/C=C/c1ccccc1	Peg3 prom inh 83 (no result: TRPM1 prom inh)
COc1ccc(C(=O)N(C)C(C)c2nccs2)cc1OC1CCN(C(C)=O)CC1 (stereo not given)	none (no result: TRPM1 prom inh)
COc1ccc(OC)c2[nH]c(C(=O)N/N=C/c3ccccc3O)cc12	Peg3 prom inh 63, Shn3 inh set2 93
N#Cc1ccc(-c2ccc(OCC(=O)Nc3cccnc3)cc2)cc1	Shn3 inh set2 89
COc1ccc2nc(NC(=O)Nc3ccccc3)sc2c1	none
Cc1cccc(C(=O)N[C@H](C(=O)Nc2ncc(C)s2)C(C)C)c1	Peg3 prom inh 60
Cc1c(N=C2N=C(NC(=O)c3ccc(F)cc3)c3ccccc32)c(=O)n(-c2ccccc2)n1C	Peg3 prom inh 63
Cc1nc(N2CCOCC2)c2cc(-c3ccccc3)sc2n1	none
COc1ccc(Nc2c3ccccc3nc3ccccc23)cc1	Peg3 prom inh 78
O=C(O)c1cncc(C#CCC2CCCCC2)c1	none
Cc1nc(NC(=O)c2cccc(Cl)c2)sc1C(=O)N1CCCCC1	none
CN(C)c1ccc2nc3ccc(=[N+](C)C)cc-3sc2c1	CF NFkB block 79.2, TRPM1 prom inh 73.1
CCOC(=O)c1c(N)sc2c(OCC)c(Br)ccc12	none
O=C1c2ccccc2-c2cccnc21	none (no result: TRPM1 prom inh)
